The text below walks through data of PubChem BioAssay (Tox21).

Inconclusive results are not listed. A call without a number means that no potency is given here. The source made the active and inactive calls. The call rests on the fitted dose curve; in most records, active means well fitted cell-killing curve with a large enough effect in the repeat runs; inconclusive means weak or mixed curves, or effect the other way; inactive means flat fitted curve, though single readings scatter.
Potency means the concentration at half of the fitted maximal effect.

A short description of this test: qHTS RealTime-Glo MT Cell Viability Assay in HepG2 cells - 0 hour (AID 1224889). Further: nearly all actives have a fitted effect of over 50% in size. Conditions: RealTime-Glo luminescence; series mostly up to 76.8 µM. An excerpt: U.S. Tox21 Program National Center for Advancing Translational Sciences [NCATS] NIH Chemical Genomics Center [NCGC] U.S. Environmental Protection Agency [EPA] National Institutes of Environmental Health Sciences [NIEHS] National Toxicology Program [NTP] U.S. Food and Drug Administration [FDA] Tox21 Assay Overview: Measure of cell viability is critical in the cell-base assay. Analysis of cell viability is necessary for the characterization of cell responses to cytotoxic drugs and environmental stress. A RealTime-Glo MT Cell Viability Assay to monitor cell viability in real time of continues cell culture during 40 hours of compound treatment was used to screen Tox21 10K library compounds in HepG2 cells. The RealTime-Glo MT Cell Viability Assay is a nonlytic, homogeneous, bioluminescent method to measure cell viability in real time using a simple, plate-based method. The assay involves adding NanoLuc luciferase and a cell-permeant prosubstrate to cells in culture. Viable cells reduce the proprietary prosubstrate to generate a substrate for NanoLuc luciferase. This substrate diffuses from cells into the surrounding culture medium, where it is rapidly used by the NanoLuc Enzyme to produce a luminescent signal. The signal correlates with the number of viable cells, making the assay well suited for cytotoxicity studies.
Tox21 Assay Protocol Summary: The mixture of HepG2 cell suspension and reagents were dispensed at 600cells/6 ul/well in 1536-well tissue culture treated black solid bottom plates using a Multidrop dispenser. After the assay plates were incubated at a 37 C/5% CO2 incubator for 5 hours, 23 nL of compounds dissolved in DMSO, positive and negative controls was transferred to the assay plate by a pintool work station. The plates were incubated at 37 C for 40 hours. The luminescence intensity were measured at 0h, 8h, 16h, 24h, 32h and 40h time points using ViewLux plate reader during compound treatment.
Consider `Cc1cc2nc3ccc(=[N+](C)C)cc-3sc2cc1N`, for which the Potency entry is “inactive”.
The value for `COC(OC)(C(=O)c1ccccc1)c1ccccc1` was “inactive”.
The value for `Cc1cnc(C)c(C)n1` was “inactive”; that for `CC(=O)OCC(=O)[C@H]1CC[C@H]2[C@@H]3CCC4=CC(=O)CC[C@]4(C)[C@H]3CC[C@]12C` was 3.01 µM (active); that for `NC(=O)N(O)[C@@H]1COc2cc(OCc3ccccc3)ccc21` was “inactive”.
Take `CCCCCCCCCCCCCCC[C@H](O)[C@@H](N)CO`: the Potency entry was “inactive”.
For `CCCCC(CC)C(=O)OCCOCCOCCOCCOC(=O)C(CC)CCCC` (stereo not given), the Potency result was “inactive”.
The value for `O=C(CCCCCCC(=O)Nc1ccccc1)NO` was “inactive”; that for `CC(=N\O)/C(C)=N/O` was “inactive”.
On to `CCCCCCCCCOC(C)=O`, for which the Potency entry is “inactive”.
For `CCN(CC)CCNC(=O)c1ccc(NC(C)=O)cc1`, the Potency result is “inactive”.
As to `CC1=CC(O)CC(C)(C)C1` (stereo not given), the Potency result was “inactive”.
`CCc1c2c(nc3ccc(OC(=O)N4CCC(N5CCCCC5)CC4)cc13)-c1cc3c(c(=O)n1C2)COC(=O)[C@]3(O)CC`: the Potency result is “inactive”.
Consider `CCOC(=O)[C@@H](C)Oc1ccc(Oc2nc3ccc(Cl)cc3o2)cc1`, for which the Potency entry is “inactive”.
Consider `COC(=O)c1cc(Cl)ccc1NS(=O)(=O)C(F)(F)F`, for which the Potency entry was “inactive”.
The same measure for `C=CC(C)=CCC=C(C)C`: “inactive”; for `OC(CCCN1CCCCC1)(c1ccccc1)c1ccccc1`: “inactive”; for `C[Si](NC1CCCCC1)(NC1CCCCC1)NC1CCCCC1`: “inactive”.
The same measure for `COCCOC`: “inactive”; for `CC1CC(O)CC(C)(C)C1` (stereo not given): “inactive”.
The same measure for `CCC(C)(O)CCC=C(C)C` (stereo not given): “inactive”; for `CCC(=O)OC/C=C/c1ccccc1`: “inactive”; for `O=C(O)c1snc(Cl)c1Cl`: “inactive”.
As for `CC(Cl)C(Cl)Cl` (stereo not given), the Potency result was “inactive”.
For the compound `CO[C@@]12[C@H](COC(N)=O)C3=C(C(=O)C(C)=C(N)C3=O)N1C[C@@H]1N[C@@H]12`, the Potency entry is “inactive”.
The same measure for `CCC(=O)Oc1ccc(/C(CC)=C(\CC)c2ccc(OC(=O)CC)cc2)cc1`: “inactive”.
The same measure for `CN1Cc2cc(C(=O)N3CCC(C4CCNCC4)CC3)ccc2N[C@@H](CC(=O)O)C1=O`: “inactive”; for `NCC1CCCC(CN)C1` (stereo not given): “inactive”.
Take `CCOC(=O)CC(=O)C(=O)OCC`: the Potency entry was “inactive”.
The value for `CC1C2CC(CC2C2CCCC(O)C2)C1(C)C` (stereo not given) was “inactive”; that for `CC(C)CCCC(=O)O` was “inactive”.
The same measure for `CCCCN(CCCC)CCCOC(=O)c1ccc(N)cc1`: “inactive”.
In the case of `Cc1ccc(Nc2nccc(N(C)c3ccc4c(C)n(C)nc4c3)n2)cc1S(N)(=O)=O`, the Potency entry was “inactive”.
Regarding `CN1CCCN=C1/C=C/c1cccs1`, the Potency entry is “inactive”.
As to `ON(Cc1ccccc1)Cc1ccccc1`, the Potency entry was “inactive”.
Regarding `O=C(O)c1cccnc1C(=O)O`, the Potency result was “inactive”.
In the case of `CCCOC(=O)c1ccc(N)cc1`, the Potency result is “inactive”.
Turning to `C/C=C(\C)C(=O)OCCC(C)CCC=C(C)C` (stereo not given), the Potency result was “inactive”.
Take `Nc1ccc(C(=O)OCCCOC(=O)c2ccc(N)cc2)cc1`: the Potency result is “inactive”.
The same measure for `Nc1ccc(S(=O)(=O)O)cc1`: “inactive”.
